An excerpt weighted towards active compounds, which were near 4% of everything screened.
TRPM1 prom inh = MITF TRPM1 promoter inhibition in SK-MEL-5 cells; SK-MEL-5 TRPM1 promoter luciferase, 24 h; inhibition, % at 12.5 µM; AID 488899; 330,000 tested, 0.83% active;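 active means mean inhibition across replicates of 60% or more, whatever share of single replicates reaches that level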
TROY signal inh = blocks TROY-dependent signaling in reporter cells; AID 1347056; 360,000 tested, 0.98% active; Q293 LMP1-TROYcd NF-kB luciferase reporter, 4 h; inhibition, % at 10 µM;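 active means compounds whose plate-normalised and pattern-corrected inhibition of the luciferase reporter signal at the single screening dose is 50% or more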
Peg3 prom inh = reduces Peg3 promoter-driven luciferase expression in HeLa; HeLa PEG-Prom luciferase reporter, luminescence, overnight; inhibition, % at 20 µM; 360,000 tested, 1.7% active;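 active means inhibition of at least 50% at 20 µM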
EBV LMP1 NFkB = inhibitors of Epstein-Barr LMP1-induced NF-kappaB reporter; AID 504558; inhibition, % at 12.5 µM; LMP1-induced NF-kappaB luciferase reporter cells, luminescence; 350,000 tested, 0.69% active; in the data active means inhibition above about 41%;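 further: 0% = neutral control wells and 100% = reference inhibitor control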
TWEAK Fn14 block = TWEAK-Fn14 signaling inhibition; 360,000 tested, 2% active; TWEAK-stimulated Fn14 reporter cells, luciferase luminescence, 8 h; inhibition, % at 10 µM; AID 1159606; in the data active means inhibition above about 50%
HIF-2a inh = inhibitors of HIF-2a | 786-0 RCC cells HIF-2a reporter, luciferase luminescence, overnight | inhibition, % at 18.8 µM | 360,000 tested, 0.72% active;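 active means inhibition of the luminescence signal of 40% or more relative to plate controls, in a single-dose primary screen at 18.75 µM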
* marks the source's active call; other numbers are inactive results; ! = a repeat was not active.

What do the screens show for `O=C(Nc1ccccc1)Nc1cccc(Cl)c1`?
TRPM1 prom inh: -53; TROY signal inh: -26; Peg3 prom inh: -252; EBV LMP1 NFkB: -12; TWEAK Fn14 block: -23; HIF-2a inh: -316

How did COc1ccc(C(=O)/C=C/Nc2ccc(S(=O)(=O)Nc3cccc(C(C)=O)c3)cc2)cc1 do in these assays?
TRPM1 prom inh: 15; TROY signal inh: 19; Peg3 prom inh: -21; EBV LMP1 NFkB: 6; TWEAK Fn14 block: 79*; HIF-2a inh: 2

How did CCc1nnc(NC(=O)COc2ccccc2[N+](=O)[O-])s1 do in these assays?
TRPM1 prom inh: -18; TROY signal inh: 6; Peg3 prom inh: -53; EBV LMP1 NFkB: -5; TWEAK Fn14 block: -2; HIF-2a inh: -109

Results for COC(=O)C1=C(C)NC(C)=C(C(=O)OC)C1c1ccc(-c2cccc([N+](=O)[O-])c2)o1 ?
TRPM1 prom inh: -20; TROY signal inh: -6; Peg3 prom inh: 19; EBV LMP1 NFkB: -15; TWEAK Fn14 block: -12; HIF-2a inh: 15

How did CSc1nc2ccc(N3C(=O)C4CCCCC4C3=O)cc2s1 (stereo not given) do in these assays?
TRPM1 prom inh: 3; TROY signal inh: -36; Peg3 prom inh: 12; EBV LMP1 NFkB: -9; TWEAK Fn14 block: 107*; HIF-2a inh: -23

What do the screens show for `COC(=O)c1c(C)[nH]c(C(=O)/C=C/c2ccccc2Cl)c1C`?
TRPM1 prom inh: -54; TROY signal inh: -19; Peg3 prom inh: -173; EBV LMP1 NFkB: -26; TWEAK Fn14 block: 90*; HIF-2a inh: -353

How did COc1ccc(S(=O)(=O)NCCc2csc(-c3cccnc3)n2)cc1 do in these assays?
TRPM1 prom inh: -8; TROY signal inh: 11; Peg3 prom inh: 0; EBV LMP1 NFkB: 77*; TWEAK Fn14 block: -3; HIF-2a inh: 6

What do the screens show for `CN(CC1CCCO1)S(=O)(=O)c1ccc(C(=O)Nc2ccc3c(c2)OCO3)cc1` (stereo not given)?
TRPM1 prom inh: 7; TROY signal inh: 4; Peg3 prom inh: -2; EBV LMP1 NFkB: 4; TWEAK Fn14 block: -13; HIF-2a inh: 1

What do the screens show for `CN(C)/N=C/c1ccc(Sc2ccc([N+](=O)[O-])cc2[N+](=O)[O-])o1`?
TRPM1 prom inh: 3; TROY signal inh: 11; Peg3 prom inh: 19; EBV LMP1 NFkB: -14; TWEAK Fn14 block: 39; HIF-2a inh: 16

How did COc1ccc(CNCCC(c2ccc(F)cc2)c2ccc(OC)cc2)cc1 (stereo not given) do in these assays?
TRPM1 prom inh: 64*; TROY signal inh: 3; Peg3 prom inh: 76*; EBV LMP1 NFkB: 0; TWEAK Fn14 block: -13; HIF-2a inh: 3

What do the screens show for `CCn1nccc1C(=O)Nc1ccc(Cl)cc1Cl`?
TRPM1 prom inh: -19; TROY signal inh: 4; Peg3 prom inh: -96; EBV LMP1 NFkB: -20; TWEAK Fn14 block: 55*; HIF-2a inh: -192

How did CCCNC(=O)C1(C)CCN(C(=O)c2cccc(C(F)(F)F)c2)C1 (stereo not given) do in these assays?
TROY signal inh: -5; Peg3 prom inh: 7; TWEAK Fn14 block: 11; HIF-2a inh: 5

What do the screens show for `COc1ccc(C(=O)NCCn2cc(SCC(N)=O)c3ccccc32)cc1`?
TRPM1 prom inh: -7; TROY signal inh: 63*; Peg3 prom inh: -2; EBV LMP1 NFkB: -8; TWEAK Fn14 block: 51*; HIF-2a inh: -23

How did CC1=C(C(=O)N2CCCCCC2)CC(CC(=O)NCCN2CCOCC2)C(=O)N1CCCN1CCCC1=O (stereo not given) do in these assays?
TROY signal inh: 16; TWEAK Fn14 block: 8; HIF-2a inh: 5

How did CC(CCc1ccccc1)NC(=O)c1ccc(C(=O)NC(C)CCc2ccccc2)cc1 (stereo not given) do in these assays?
TRPM1 prom inh: 74*; TROY signal inh: 15; Peg3 prom inh: 59*; EBV LMP1 NFkB: 6; TWEAK Fn14 block: 31; HIF-2a inh: 5

Results for CCCCOc1ccc2c(c1)/C(=C(\C(Cl)=C(Cl)Cl)[N+](=O)[O-])N2 ?
TRPM1 prom inh: 13; TROY signal inh: 20; Peg3 prom inh: 3; EBV LMP1 NFkB: 44*; TWEAK Fn14 block: -10; HIF-2a inh: 4

How did Cc1cccc(N2CCN(C(=O)C3CCN(S(=O)(=O)c4cccc5nsnc45)CC3)CC2C)c1 (stereo not given) do in these assays?
TRPM1 prom inh: 8; TROY signal inh: 10; Peg3 prom inh: 46; EBV LMP1 NFkB: 14; TWEAK Fn14 block: 56*; HIF-2a inh: 19

Results for CC(C)Cc1nc(N2CCN(C(=O)c3ccco3)CC2)c(C#N)c2c1CCCC2 ?
TRPM1 prom inh: 16; TROY signal inh: 53*; Peg3 prom inh: 8; EBV LMP1 NFkB: 7; TWEAK Fn14 block: -12; HIF-2a inh: 9

Results for CC(NC(=O)CNC(=O)c1cccs1)c1cccc(C(F)(F)F)c1 (stereo not given) ?
TRPM1 prom inh: 0; TROY signal inh: 15; Peg3 prom inh: 12; EBV LMP1 NFkB: 5; TWEAK Fn14 block: 2; HIF-2a inh: 10

What do the screens show for `O=C(Cn1nc(-c2ccccc2)c2ccccc2c1=O)NCCO`?
TRPM1 prom inh: 10; TROY signal inh: -8; Peg3 prom inh: 4; EBV LMP1 NFkB: 6; TWEAK Fn14 block: 23; HIF-2a inh: 15

What do the screens show for `Cc1ccc(C(C(=O)NC2CCCCC2)N(Cc2cccnc2)C(=O)c2csnn2)cc1` (stereo not given)?
TRPM1 prom inh: 8; TROY signal inh: 11; Peg3 prom inh: -5; EBV LMP1 NFkB: -13; TWEAK Fn14 block: 92*; HIF-2a inh: 5

How did O=C(COC(=O)c1ccc2c(c1)OCCO2)NCc1ccc(Cl)cc1 do in these assays?
TROY signal inh: 16; Peg3 prom inh: 0; EBV LMP1 NFkB: 18; TWEAK Fn14 block: 14; HIF-2a inh: 12

How did COc1cccc(CNC(=O)CCCN2C(=O)C(c3ccccc3)Oc3cccnc32)c1OC (stereo not given) do in these assays?
TRPM1 prom inh: -3; TROY signal inh: 12; Peg3 prom inh: 8; EBV LMP1 NFkB: 4; TWEAK Fn14 block: 3; HIF-2a inh: 6

How did Cc1cc(C)n2c(SC(C)C(=O)NC3(C#N)CCCCC3)nnc2n1 (stereo not given) do in these assays?
TRPM1 prom inh: -6; TROY signal inh: 3; Peg3 prom inh: -5; EBV LMP1 NFkB: -4; TWEAK Fn14 block: 67*; HIF-2a inh: 5

What do the screens show for `CC(=O)Nc1ccc(S(=O)(=O)NCCc2ccccn2)cc1`?
TRPM1 prom inh: -13; TROY signal inh: 5; Peg3 prom inh: 0; EBV LMP1 NFkB: -3; TWEAK Fn14 block: -11; HIF-2a inh: 14

How did CC1CCC(C(C)C)C(OC(=O)CSc2nccc(=O)[nH]2)C1 (stereo not given) do in these assays?
TRPM1 prom inh: -7; TROY signal inh: 2; Peg3 prom inh: 2; EBV LMP1 NFkB: -8; TWEAK Fn14 block: 1; HIF-2a inh: 5

Results for COc1ccc(-c2noc(Cn3cc(S(=O)(=O)N4CCCC4)ccc3=O)n2)cc1 ?
TRPM1 prom inh: -6; TROY signal inh: -10; Peg3 prom inh: 4; EBV LMP1 NFkB: 4; TWEAK Fn14 block: -1; HIF-2a inh: 4

Compound activity deposited in PubChem BioAssay by several laboratories.
